Assays:
Experiment in all cases: DAPPL (digital affinity profiling via proximity ligation, sequencing); 10 mM Tris-HCl pH 7.5, 50 mM NaCl, 1 mM DTT, 4% glycerol, room temperature, 30 min; GST-TFs on glutathione beads, 16-mer random dsDNA library, 0.1% formaldehyde crosslink after washing; high values mean tight binding
Conditions in all cases: protein: recombinant; tags: N-terminal GST; dsDNA, one strand shown
[1] = target: T1, FLI1 (Homo sapiens, UniProt Q01543 1-452)
T1 sequence: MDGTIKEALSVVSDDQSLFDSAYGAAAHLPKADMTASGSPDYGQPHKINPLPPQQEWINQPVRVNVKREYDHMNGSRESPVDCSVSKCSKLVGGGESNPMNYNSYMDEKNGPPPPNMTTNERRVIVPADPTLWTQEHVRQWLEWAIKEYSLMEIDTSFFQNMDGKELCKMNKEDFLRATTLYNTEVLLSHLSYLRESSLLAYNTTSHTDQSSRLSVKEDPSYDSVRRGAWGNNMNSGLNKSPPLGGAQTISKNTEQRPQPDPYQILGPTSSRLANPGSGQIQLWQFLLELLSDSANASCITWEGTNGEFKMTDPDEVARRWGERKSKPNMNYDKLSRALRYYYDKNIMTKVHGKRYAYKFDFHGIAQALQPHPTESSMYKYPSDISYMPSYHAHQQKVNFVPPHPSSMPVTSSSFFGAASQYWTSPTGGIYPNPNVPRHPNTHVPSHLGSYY
How it was run: (§1)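 Human transcription factors were made in yeast as GST fusions, captured on glutathione beads and barcoded with DNA. With a tag-only sample included, the pool was incubated with 200 nmole of a random double-stranded 16-mer DNA library in Tris/NaCl/DTT/glycerol buffer at room temperature for 30 min, then crosslinked with 0.1% formaldehyde after washing, ligated by proximity, amplified and sequenced. For binding signal, each hexamer's read frequency for a factor is divided by its frequency for the tag-only sample.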

[2] = target: T2, ELK1 (Homo sapiens, UniProt P19419 1-428)
T2 sequence: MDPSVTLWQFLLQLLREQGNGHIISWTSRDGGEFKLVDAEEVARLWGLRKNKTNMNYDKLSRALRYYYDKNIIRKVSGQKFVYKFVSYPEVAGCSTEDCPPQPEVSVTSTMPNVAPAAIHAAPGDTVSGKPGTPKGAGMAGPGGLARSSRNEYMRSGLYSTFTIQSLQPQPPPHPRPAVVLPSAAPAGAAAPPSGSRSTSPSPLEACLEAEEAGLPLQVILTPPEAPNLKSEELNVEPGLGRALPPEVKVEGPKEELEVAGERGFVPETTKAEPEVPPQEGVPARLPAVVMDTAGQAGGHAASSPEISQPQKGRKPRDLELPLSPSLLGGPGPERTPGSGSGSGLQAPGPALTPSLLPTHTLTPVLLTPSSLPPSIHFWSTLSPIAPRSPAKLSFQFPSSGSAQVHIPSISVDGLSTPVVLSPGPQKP
How it was run: as §1

[3] = target: T3, GABPA (Homo sapiens, UniProt Q06546 1-454)
T3 sequence: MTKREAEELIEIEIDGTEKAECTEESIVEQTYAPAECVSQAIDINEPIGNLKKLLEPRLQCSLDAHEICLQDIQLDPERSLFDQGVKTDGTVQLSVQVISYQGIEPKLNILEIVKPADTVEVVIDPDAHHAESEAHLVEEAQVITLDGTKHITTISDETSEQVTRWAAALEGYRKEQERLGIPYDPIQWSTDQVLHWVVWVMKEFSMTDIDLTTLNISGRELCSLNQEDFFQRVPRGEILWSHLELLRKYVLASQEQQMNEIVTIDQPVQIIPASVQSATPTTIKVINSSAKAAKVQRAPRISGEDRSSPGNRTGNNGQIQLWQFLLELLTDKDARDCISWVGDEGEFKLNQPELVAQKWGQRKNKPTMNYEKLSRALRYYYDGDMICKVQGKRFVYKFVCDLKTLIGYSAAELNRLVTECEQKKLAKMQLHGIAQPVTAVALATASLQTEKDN
How it was run: as §1

[4] = target: T4, ERG (Homo sapiens, UniProt P11308 1-479)
T4 sequence: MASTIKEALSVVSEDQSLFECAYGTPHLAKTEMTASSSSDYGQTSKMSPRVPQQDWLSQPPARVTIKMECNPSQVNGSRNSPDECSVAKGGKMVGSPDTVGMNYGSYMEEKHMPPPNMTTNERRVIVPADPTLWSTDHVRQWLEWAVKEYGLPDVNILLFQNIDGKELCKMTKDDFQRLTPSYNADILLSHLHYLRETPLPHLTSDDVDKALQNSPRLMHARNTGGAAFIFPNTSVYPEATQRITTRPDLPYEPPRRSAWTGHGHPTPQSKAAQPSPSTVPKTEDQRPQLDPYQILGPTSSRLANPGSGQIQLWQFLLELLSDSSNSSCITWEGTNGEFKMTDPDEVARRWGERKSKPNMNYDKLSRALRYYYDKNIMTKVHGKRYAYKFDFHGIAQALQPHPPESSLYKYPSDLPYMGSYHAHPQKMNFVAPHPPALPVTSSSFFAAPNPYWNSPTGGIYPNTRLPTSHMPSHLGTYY
How it was run: as §1

[5] = target: ELF1 (Homo sapiens, UniProt P32519 1-619)
ELF1, sequence (P32519 whole entry): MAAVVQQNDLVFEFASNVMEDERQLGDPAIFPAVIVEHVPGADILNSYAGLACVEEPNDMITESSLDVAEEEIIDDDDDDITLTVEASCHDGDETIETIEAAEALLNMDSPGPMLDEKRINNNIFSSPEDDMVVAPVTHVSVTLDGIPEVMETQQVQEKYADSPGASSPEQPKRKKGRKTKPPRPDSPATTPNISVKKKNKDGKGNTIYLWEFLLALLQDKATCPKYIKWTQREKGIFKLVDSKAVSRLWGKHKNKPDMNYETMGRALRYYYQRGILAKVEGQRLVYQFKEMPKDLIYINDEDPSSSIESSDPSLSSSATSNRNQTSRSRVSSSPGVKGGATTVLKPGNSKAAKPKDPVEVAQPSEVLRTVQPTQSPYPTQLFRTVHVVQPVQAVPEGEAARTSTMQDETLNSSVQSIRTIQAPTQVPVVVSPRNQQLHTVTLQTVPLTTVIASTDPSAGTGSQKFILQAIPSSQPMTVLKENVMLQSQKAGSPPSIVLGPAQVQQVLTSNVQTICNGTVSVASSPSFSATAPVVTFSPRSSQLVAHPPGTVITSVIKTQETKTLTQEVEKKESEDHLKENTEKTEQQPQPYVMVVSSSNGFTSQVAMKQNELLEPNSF
How it was run: as §1

[6] = target: T5, EHF (Homo sapiens, UniProt Q9NZC4 1-300)
T5 sequence: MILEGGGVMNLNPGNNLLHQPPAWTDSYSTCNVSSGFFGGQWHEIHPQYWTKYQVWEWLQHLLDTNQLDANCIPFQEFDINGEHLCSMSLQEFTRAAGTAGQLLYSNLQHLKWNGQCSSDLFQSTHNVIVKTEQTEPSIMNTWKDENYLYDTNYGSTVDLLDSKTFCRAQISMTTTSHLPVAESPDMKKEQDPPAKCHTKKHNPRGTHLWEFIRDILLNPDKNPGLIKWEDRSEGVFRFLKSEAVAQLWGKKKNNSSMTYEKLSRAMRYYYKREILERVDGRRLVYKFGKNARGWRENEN
How it was run: as §1

[7] = target: SPI1 (Homo sapiens, UniProt P17947 1-270)
How it was run: as §1

[8] = target: SPIB (Homo sapiens, UniProt Q01892 1-262)
SPIB, sequence (Q01892 whole entry): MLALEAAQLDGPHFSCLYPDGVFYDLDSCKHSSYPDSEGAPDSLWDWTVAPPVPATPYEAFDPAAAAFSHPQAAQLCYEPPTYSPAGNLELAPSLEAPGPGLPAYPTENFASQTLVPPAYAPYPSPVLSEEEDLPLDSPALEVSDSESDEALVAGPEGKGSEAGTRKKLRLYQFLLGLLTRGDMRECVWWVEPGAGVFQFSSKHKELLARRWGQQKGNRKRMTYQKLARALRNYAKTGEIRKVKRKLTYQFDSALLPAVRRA
How it was run: as §1

[9] = target: T6, ELK3 (Homo sapiens, UniProt P41970 1-407)
T6 sequence: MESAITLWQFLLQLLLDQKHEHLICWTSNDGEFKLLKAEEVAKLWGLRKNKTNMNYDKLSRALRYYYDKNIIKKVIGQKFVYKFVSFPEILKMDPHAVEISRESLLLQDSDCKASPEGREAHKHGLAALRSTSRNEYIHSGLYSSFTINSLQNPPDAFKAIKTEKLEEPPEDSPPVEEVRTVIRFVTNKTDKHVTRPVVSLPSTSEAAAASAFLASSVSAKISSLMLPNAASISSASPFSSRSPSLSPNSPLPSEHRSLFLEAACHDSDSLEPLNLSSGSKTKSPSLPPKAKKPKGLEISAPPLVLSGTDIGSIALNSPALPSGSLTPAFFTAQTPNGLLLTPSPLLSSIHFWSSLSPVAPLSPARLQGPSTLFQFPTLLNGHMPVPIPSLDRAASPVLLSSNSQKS
How it was run: as §1

[10] = target: T7, FEV (Homo sapiens, UniProt Q99581 1-238)
T7 sequence: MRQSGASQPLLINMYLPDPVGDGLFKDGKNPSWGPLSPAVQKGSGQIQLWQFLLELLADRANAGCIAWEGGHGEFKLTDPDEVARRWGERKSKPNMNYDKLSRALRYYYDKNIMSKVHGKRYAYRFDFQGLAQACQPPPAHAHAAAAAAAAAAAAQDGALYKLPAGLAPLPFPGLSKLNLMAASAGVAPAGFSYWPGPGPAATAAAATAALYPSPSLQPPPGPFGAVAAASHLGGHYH
How it was run: as §1

[11] = target: ETV5 (Homo sapiens, UniProt P41161 1-510)
ETV5, sequence (P41161 whole entry): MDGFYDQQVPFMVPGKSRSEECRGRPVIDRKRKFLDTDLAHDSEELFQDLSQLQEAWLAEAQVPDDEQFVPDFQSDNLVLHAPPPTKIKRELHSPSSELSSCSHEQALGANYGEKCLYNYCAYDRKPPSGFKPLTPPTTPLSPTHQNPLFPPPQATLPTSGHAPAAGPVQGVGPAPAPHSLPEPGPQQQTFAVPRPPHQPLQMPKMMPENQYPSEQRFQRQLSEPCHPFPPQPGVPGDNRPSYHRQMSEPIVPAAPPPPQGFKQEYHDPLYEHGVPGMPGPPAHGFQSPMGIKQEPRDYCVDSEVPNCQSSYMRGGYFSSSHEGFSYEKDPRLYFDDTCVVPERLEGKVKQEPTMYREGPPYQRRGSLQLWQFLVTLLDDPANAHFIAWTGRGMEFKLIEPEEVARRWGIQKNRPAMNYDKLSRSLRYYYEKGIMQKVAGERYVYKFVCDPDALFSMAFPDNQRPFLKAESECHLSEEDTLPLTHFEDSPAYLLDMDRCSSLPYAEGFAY
How it was run: as §1

[12] = target: T8, SPIC (Homo sapiens, UniProt Q8N5J4 1-248)
T8 sequence: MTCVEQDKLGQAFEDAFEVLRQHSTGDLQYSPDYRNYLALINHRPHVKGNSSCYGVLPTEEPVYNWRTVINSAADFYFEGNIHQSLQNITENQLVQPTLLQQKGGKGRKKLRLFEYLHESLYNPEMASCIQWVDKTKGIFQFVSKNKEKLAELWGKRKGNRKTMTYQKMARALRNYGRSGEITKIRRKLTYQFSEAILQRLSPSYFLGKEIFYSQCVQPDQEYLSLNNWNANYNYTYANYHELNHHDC
How it was run: as §1

[13] = target: ELF4 (Homo sapiens, UniProt Q99607 1-663)
ELF4, sequence (Q99607 whole entry): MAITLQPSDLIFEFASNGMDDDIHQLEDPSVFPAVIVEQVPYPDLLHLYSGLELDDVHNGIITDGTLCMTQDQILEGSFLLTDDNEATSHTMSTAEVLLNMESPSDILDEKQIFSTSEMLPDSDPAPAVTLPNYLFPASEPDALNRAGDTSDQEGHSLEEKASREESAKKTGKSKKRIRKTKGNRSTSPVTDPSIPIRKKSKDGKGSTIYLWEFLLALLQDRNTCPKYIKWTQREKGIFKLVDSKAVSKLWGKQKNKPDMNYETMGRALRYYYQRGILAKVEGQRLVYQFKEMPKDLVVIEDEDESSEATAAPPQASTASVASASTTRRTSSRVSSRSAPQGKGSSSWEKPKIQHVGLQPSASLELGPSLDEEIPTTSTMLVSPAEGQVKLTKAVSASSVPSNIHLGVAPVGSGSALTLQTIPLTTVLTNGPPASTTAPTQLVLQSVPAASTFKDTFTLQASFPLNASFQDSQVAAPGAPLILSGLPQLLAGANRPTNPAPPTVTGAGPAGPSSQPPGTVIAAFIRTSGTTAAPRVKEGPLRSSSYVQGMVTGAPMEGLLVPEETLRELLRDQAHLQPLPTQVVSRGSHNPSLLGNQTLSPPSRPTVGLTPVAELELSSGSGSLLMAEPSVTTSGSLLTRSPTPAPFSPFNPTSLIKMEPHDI
How it was run: as §1

[14] = target: T9, ELK4 (Homo sapiens, UniProt P28324-2 1-405)
T9 sequence: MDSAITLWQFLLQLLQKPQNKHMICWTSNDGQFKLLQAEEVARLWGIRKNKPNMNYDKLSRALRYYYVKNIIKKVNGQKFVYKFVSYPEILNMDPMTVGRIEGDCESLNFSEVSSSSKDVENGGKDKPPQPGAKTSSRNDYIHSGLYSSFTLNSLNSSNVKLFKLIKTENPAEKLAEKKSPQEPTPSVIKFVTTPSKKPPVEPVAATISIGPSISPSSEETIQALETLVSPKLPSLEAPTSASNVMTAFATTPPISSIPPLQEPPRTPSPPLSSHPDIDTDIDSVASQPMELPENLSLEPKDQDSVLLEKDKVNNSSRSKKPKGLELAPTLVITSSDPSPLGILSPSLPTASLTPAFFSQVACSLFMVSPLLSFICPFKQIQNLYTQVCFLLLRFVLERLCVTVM
How it was run: as §1

[15] = target: T10, ETV2 (Homo sapiens, UniProt O00321 1-342)
T10 sequence: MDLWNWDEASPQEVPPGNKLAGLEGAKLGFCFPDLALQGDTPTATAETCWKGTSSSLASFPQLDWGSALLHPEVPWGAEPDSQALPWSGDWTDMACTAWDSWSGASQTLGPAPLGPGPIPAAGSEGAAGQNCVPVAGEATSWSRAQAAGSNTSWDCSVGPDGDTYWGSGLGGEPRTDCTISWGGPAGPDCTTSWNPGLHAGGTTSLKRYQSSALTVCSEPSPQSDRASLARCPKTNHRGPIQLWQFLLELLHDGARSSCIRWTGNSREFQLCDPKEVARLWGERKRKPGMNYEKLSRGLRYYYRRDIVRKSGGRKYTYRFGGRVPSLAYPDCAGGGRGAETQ
How it was run: as §1

[16] = target: T11, ELF3 (Homo sapiens, UniProt P78545 1-371)
T11 sequence: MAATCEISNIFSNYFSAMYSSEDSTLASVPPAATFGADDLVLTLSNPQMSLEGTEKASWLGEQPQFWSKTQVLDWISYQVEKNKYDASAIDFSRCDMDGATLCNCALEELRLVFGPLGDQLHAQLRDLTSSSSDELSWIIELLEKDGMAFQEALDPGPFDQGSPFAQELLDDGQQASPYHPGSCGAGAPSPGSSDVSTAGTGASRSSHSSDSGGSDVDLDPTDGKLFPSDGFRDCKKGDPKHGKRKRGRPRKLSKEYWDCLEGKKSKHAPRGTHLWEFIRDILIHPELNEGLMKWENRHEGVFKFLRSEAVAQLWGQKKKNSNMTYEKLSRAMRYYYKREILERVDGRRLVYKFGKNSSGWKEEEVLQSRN
How it was run: as §1

[17] = target: CRX (Homo sapiens, UniProt O43186 1-299)
CRX, sequence (O43186 whole entry): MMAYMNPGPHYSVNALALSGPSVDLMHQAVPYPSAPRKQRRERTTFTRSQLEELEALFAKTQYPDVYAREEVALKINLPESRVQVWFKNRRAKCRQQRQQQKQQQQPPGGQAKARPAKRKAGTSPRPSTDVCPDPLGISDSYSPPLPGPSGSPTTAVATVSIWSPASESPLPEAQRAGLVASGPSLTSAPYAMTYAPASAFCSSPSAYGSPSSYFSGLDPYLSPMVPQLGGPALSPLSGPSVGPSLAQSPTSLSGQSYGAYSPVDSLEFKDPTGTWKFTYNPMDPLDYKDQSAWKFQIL
How it was run: as §1

[18] = target: ETV1 (Homo sapiens, UniProt P50549 1-477)
ETV1, sequence (P50549 whole entry): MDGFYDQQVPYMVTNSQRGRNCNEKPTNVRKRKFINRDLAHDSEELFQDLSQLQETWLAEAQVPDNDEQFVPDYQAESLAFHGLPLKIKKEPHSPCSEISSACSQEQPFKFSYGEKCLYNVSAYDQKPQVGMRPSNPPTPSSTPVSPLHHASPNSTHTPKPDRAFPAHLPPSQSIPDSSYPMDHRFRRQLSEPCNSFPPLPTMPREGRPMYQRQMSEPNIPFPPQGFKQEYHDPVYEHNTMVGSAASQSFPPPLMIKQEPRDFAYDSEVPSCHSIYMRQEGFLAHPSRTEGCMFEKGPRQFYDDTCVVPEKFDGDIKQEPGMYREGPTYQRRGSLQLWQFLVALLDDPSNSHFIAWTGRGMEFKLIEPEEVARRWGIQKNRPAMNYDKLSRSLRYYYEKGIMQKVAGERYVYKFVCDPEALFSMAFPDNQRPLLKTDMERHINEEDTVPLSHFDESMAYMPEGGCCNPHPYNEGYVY
How it was run: as §1

GGATAT
binding signal [1]: 1.61 fold enrichment (6-mer frequency, TF over GST control) | binding signal [2]: 1.65 fold enrichment (6-mer frequency, TF over GST control) | binding signal [3]: 1.45 fold enrichment (6-mer frequency, TF over GST control) | binding signal [4]: 2 fold enrichment (6-mer frequency, TF over GST control) | binding signal [5]: 1.48 fold enrichment (6-mer frequency, TF over GST control) | binding signal [6]: 1.55 fold enrichment (6-mer frequency, TF over GST control) | binding signal [7]: 1.37 fold enrichment (6-mer frequency, TF over GST control) | binding signal [8]: 1.58 fold enrichment (6-mer frequency, TF over GST control) | binding signal [9]: 1.55 fold enrichment (6-mer frequency, TF over GST control) | binding signal [10]: 3.83 fold enrichment (6-mer frequency, TF over GST control) | binding signal [11]: 1.71 fold enrichment (6-mer frequency, TF over GST control) | binding signal [12]: 1.53 fold enrichment (6-mer frequency, TF over GST control) | binding signal [13]: 1.38 fold enrichment (6-mer frequency, TF over GST control) | binding signal [14]: 1.48 fold enrichment (6-mer frequency, TF over GST control) | binding signal [15]: 1.55 fold enrichment (6-mer frequency, TF over GST control) | binding signal [16]: 1.78 fold enrichment (6-mer frequency, TF over GST control) | binding signal [17]: 1.09 fold enrichment (6-mer frequency, TF over GST control) | binding signal [18]: 1.62 fold enrichment (6-mer frequency, TF over GST control)
